# Source: PubChem BioAssay
# A number with no mark means an inactive call. How the calls were made is not given here.
# Target: Pantothenate synthetase (Mycobacterium tuberculosis (strain ATCC 25618 / H37Rv)) (UniProt P9WIL5)
# Assay: Recombinant Mtb pantothenate synthetase (PanC) inhibitors, coupled enzyme, confirmatory (AID 375);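 further: 0% = full reaction with vehicle and 100% = no enzyme background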
# Conditions: coupled enzyme assay; at 10 µM, stronger effect = higher value
# Pantothenate synthetase (Mycobacterium tuberculosis (strain ATCC 25618 / H37Rv)), sequence (P9WIL5 whole entry, looked up): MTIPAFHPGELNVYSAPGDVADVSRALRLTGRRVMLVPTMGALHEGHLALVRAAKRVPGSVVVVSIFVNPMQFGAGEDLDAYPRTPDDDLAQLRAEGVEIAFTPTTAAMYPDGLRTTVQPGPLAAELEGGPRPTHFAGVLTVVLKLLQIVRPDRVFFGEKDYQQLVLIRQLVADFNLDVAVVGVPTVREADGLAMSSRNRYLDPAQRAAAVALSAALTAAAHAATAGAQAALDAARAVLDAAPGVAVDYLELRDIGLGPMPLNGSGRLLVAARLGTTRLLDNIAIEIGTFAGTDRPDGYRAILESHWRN
row,SMILES,inhibition [%]
1,O=C(CSc1nnc(C2CC2)n1Cc1ccccc1)c1ccc(S(=O)(=O)N2CCOCC2)cc1,0
2,Nc1ncnc2oc(-c3ccco3)c(-c3ccco3)c12,2
3,CCn1c(SCC(=O)Nc2nccs2)nnc1-c1ccncc1,4
4,O=C(CSCc1cccc(F)c1)N1CCN(c2ccccc2)CC1,4
5,COc1cccc(C(=O)Nc2cc(C)c3c(=O)oc4ccccc4c3n2)c1,0
6,O=C(O)c1cc2c([nH]c1=O)CCCC2,8
7,O=C(NC1CCCC1)C(c1ccco1)N(Cc1ccccc1)C(=O)c1csnn1 (centres undefined),0
8,CCN(CCO)C(=O)CC(c1ccccc1)c1cc(Br)ccc1O (centres undefined),5
9,O=C(CSc1nnc(-c2cnccn2)n1Cc1ccco1)c1ccc(Cl)cc1,0
10,COc1ccc(NC(=O)CSc2ccccn2)cc1OC,0
11,CCOC(=O)C1C2C=CC3(CN(c4cccc(Cl)c4)C(=O)C13)O2 (centres undefined),0
12,COc1cccc(NC(=O)C2CCCN2C(=O)Nc2cccc(F)c2)c1 (centres undefined),0
13,Cc1cc(C)nc(/N=C2\NC(=O)CC(C(=O)O)N2c2ccc(Cl)cc2)n1 (centres undefined),0
14,COc1cccc(-c2nc(CS(=O)(=O)CC(=O)NCc3ccc(Cl)cc3)c(C)o2)c1,0
15,C=CCn1c(COc2ccccc2)nnc1SCC(=O)C(C)(C)C,0
16,O=C(COC(=O)c1ccc(NS(=O)(=O)c2ccc3c(c2)OCCO3)cc1)NCC1CCCO1 (centres undefined),2
17,CCOC(=O)C1=C(CC)Nc2ccccc2N=C1NC(=O)Nc1ccccc1OC,2
18,CC1(c2ccncc2)Nc2ccccc2-c2nc3ccccc3n21 (centres undefined),0
19,COc1cccc(NC(=O)CSc2nnc(-c3cc(-c4ccccn4)nc4ccccc34)o2)c1,2
20,O=C(CSc1ncnc2c1oc1ccccc12)NCc1ccco1,6

row,SMILES,inhibition [%]
1,CSCCC(C(=O)Nc1ccc2c(c1)OCO2)N1C(=O)c2ccccc2C1=O (centres undefined),0
2,Cc1nn(-c2ccccc2)c2sc(C(=O)N3CCOCC3)cc12,0
3,Cc1ccc(-c2nnc(SC(C)C#N)n2N)cc1 (centres undefined),3
4,O=C1NC(=O)C(CC(=O)N(Cc2ccco2)C2(C(=O)NC3CCCC3)CCCCC2)N1 (centres undefined),0
5,c1ccc(C(Cc2nc(-c3ccccn3)no2)c2ccccc2)cc1,0
6,CC(C)(C)c1ccc(O)c(N)c1,2
7,CCC1C(=O)n2nc(-c3ccccc3)cc2N=C1C (centres undefined),0
8,Cc1ccc(C)c(S(=O)(=O)NCc2ccc(C(=O)N3CCN(C)CC3)cc2)c1,0
9,CC(C)(C)NC(=O)C(Cc1ccccc1)NS(=O)(=O)c1cccc2nsnc12 (centres undefined),0
10,COC(=O)C(NC(C)=O)(Nc1ccccn1)C(F)(F)F (centres undefined),1
11,CCOC(=O)N1CCN(C(=O)c2ccc3nc4ccsc4c(=O)n3c2)CC1,2
12,O=C(NC1CCCCCCC1)C1CCN(c2nc3ccccc3o2)CC1,3
13,Cc1cc(C)c(NC(=O)CSc2nc3c(c(=O)n2C)SC(C)C3)c(C)c1 (centres undefined),0
14,CCN1CCN(C(=O)N[C@@H](C(=O)N[C@@H]2C(=O)N3[C@@H]2SC(C)(C)[C@@H]3C(=O)O)c2ccccc2)C(=O)C1=O,2
15,CCSc1nc2ccccc2n1CCC(=O)O,0
16,O=C(NCCN1C(=O)C2C3C=CC(C3)C2C1=O)Nc1ccccn1 (centres undefined),0
17,Cc1noc(C)c1S(=O)(=O)NCCN1CCN(c2ccccc2)CC1,4
18,O=S(=O)(c1ccccc1)N1CCSC1c1ccco1 (centres undefined),3
19,C=CCOC(=O)C1=C(C)OC(N)=C(C#N)C1c1ccc2c(c1)OCO2 (centres undefined),9
